High-throughput results: PubChem, National Center for Advancing Translational Sciences (NCATS)
This is a sample that favours compounds with a hit; in the whole collection about 12% have one here.
Gal4-VP16 FLuc = inhibits Gal4-VP16 luciferase reporter, ROR gamma counter-screen; Drosophila S2 Gal4-VP16 UAS-luciferase, luminescence, 20 h; Potency, µM (titrated, usually from 53.6 µM), inactives show at the highest dose activity, negative = inhibition, hits mostly inhibitors; 3.5% of 310,000 active;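 note: Gal4-VP16 expression switched on by copper sulfate through the metallothionein promoter; nearly all actives have a fitted effect of over 50% in size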
ALDH1A1 block = blocks purified human ALDH1A1 activity. P00352. AID 1030. Purified ALDH1A1, NADH fluorescence, propionaldehyde substrate. Potency, µM (titrated, usually from 75.3 µM), for inactives: top-dose activity, negative = inhibition, hits mostly inhibitors. 7.3% of 220,000 active; active = well fitted inhibition curve with a large enough effect, not every such curve was filed as active; inconclusive = small, poorly fitted or top-dose-only effect, or another doubt; inactive = no such curve, though single readings can be large or run the other way;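 note: plate controls were no enzyme wells and a reference inhibitor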
RORg inh = blocks mouse ROR gamma transcriptional activity. P51450. Drosophila S2 Gal4-RORgamma UAS-luciferase reporter, 20 h. Potency, µM (top dose mostly 53.6 µM), without a hit: top-dose activity change, negative = inhibition, usual class: inhibitors. 5.4% of 310,000 active. AID 2551; note: nearly all actives have a fitted effect of over 60% in size
Target sequence (P51450 whole entry, looked up, the tested form may be a part): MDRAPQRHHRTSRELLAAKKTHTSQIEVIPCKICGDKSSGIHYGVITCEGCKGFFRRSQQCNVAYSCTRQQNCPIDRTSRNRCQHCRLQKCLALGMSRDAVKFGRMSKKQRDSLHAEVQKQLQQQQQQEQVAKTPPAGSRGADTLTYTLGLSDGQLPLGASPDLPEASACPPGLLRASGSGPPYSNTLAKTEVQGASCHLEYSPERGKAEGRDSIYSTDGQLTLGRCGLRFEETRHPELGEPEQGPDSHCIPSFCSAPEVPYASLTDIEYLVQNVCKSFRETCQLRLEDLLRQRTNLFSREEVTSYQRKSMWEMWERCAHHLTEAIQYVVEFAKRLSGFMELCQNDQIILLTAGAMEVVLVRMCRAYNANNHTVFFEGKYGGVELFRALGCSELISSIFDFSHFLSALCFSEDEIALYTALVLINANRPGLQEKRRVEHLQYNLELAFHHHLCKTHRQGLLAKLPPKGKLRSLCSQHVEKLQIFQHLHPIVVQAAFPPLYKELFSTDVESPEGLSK
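Compounds are pin-transferred onto Drosophila Schneider cells expressing a copper-inducible Gal4–ROR gamma transactivation domain fusion. After 1 hr, copper sulfate is added to 700 uM final; luciferase is read 20 hr later.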
PLK1 PBD inh = blocks phosphopeptide binding to human PLK1 polo-box domain. Plk1 PBD binding of FITC phosphopeptide, fluorescence polarization. Potency, µM, for the others: max response, negative = inhibition, actives largely listed as inhibitors. P53350. 2.8% of 360,000 active; note: series mostly up to about 57 µM; nearly all actives have a fitted effect of over 65% in size
Sfp inh = inhibitors of Bacillus subtilis Sfp phosphopantetheinyl transferase. AID 1490. Potency, µM, inactives show largest response in the series, negative = inhibition, hits mostly inhibitors. 3.5% of 310,000 active. Biochemical Sfp PPTase activity, qHTS. Q9F4F7;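 note: the enzyme is Sfp with the accession as filed and its product quenches rhodamine fluorescence; 0% = enzyme reaction without inhibitor and -100% = no enzyme wells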
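After 15 min at room temperature with compound, 15 nM Sfp received 5 uM rhodamine-CoA plus 12.5 uM BHQ-2-ybbR (50 mM Hepes pH 7.6, 10 mM MgCl2). Rate came from the fluorescence difference over 30 min, ex 525/em 598 nm.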
* marks the source's active call; other numbers are inactive results; u = inconclusive; x = no result shown; [ ] = remark or other dose. Unless noted, calls come from the whole dose curve; as a rule, active = well fitted curve in the direction sought with a large enough effect; inconclusive = small, poorly fitted or top-dose-only effect, or another doubt; inactive = no such curve, though single readings can be large; an effect the other way counts as inactive or inconclusive. Unless noted, % is set by controls: 0 for no effect and ±100 for the full control effect; potency is the fitted concentration of half-maximal effect.

SMILES | Gal4-VP16 FLuc | ALDH1A1 block | RORg inh | PLK1 PBD inh | Sfp inh
COc1ccc(C2=Nn3c(nnc3-c3ccccc3O)SC2)cc1OC | 14% | x | -25% | x | 45µM*
COc1ccc(NC(=O)C2c3ccccc3OCC(=O)N2CCc2ccccc2)cc1 (centres undefined) | x | x | x | -2% | x
Cc1cccc(C)c1NC(=O)C1(C)CSCC(=O)N1CCc1c[nH]c2ccccc12 (centres undefined) | x | x | x | -5% | x
COc1ccc(C[C@H]2CN3C(=NC[C@H]3Cc3ccccc3)N2CCNC(=O)c2ccc(C)c(Br)c2)cc1 | -22% | x | -38% | -5% | 50µM*
Cc1c(CCC(=O)N2CCC[C@H]2C(=O)O)c(=O)oc2cc3oc4c(c3cc12)CCCC4 | u | x | 1.3µM* | -6% | 15%
C#CCNC(=O)c1cc(-c2ccccc2)sc1N | x | x | x | -9% | x
Cc1cccc(N2C(=O)CC(Cn3nc(C)cc3C)C2=O)c1 (centres undefined) | 3% | x | -1% | 0% | 12%
Clc1ccc(-c2csc(N/N=C/c3ccco3)n2)cc1 | -12% | x | 0% | 0% | u
Cc1[nH][nH]c(=O)c1C(c1cc(Br)ccc1O)c1c(C)[nH][nH]c1=O | 1% | x | 0% | 24µM* | 14%
CCOc1ccc(NC(=S)NC(=O)C2CCCC2)cc1 | 6.3µM* | x | 1.1µM* | -2% | 8%
O=C1/C(=C/c2ccncc2)SC(=S)N1N1CCOCC1 | u | x | -28% | u | 56µM*
CC(=O)Nc1ccc(-c2cc(C(=O)O)c3ccccc3n2)cc1 | u | x | 10µM* | -24% | -1%
Cc1nn(-c2ccccc2)c2[nH]c(=O)c(CNc3ccc(N4CCOCC4)cc3)cc12 | -3% | u | -45% | 3µM* | 45µM*
CC1(C(=O)NCc2cccs2)Cc2c(-c3ccc4c(c3)OCO4)ccnc2O1 (centres undefined) | x | x | x | -9% | x
Cc1ccc(NC(=O)CN(C)C(=O)C2CSC3(C)CCC(=O)N23)cc1 (centres undefined) | x | x | x | -20% | x
Cc1ccccc1-n1nnnc1SCC(=O)c1c(N)n(C2CC2)c(=O)[nH]c1=O | x | x | x | -1% | x
CC(C)c1nc2sc3c(c2c(=O)[nH]1)CC(C)(C)OC3 | -3% | x | 1% | -3% | 3%
CN1CCC(=NNC(=O)COc2ccc(Cl)cc2)CC1 | 2% | -7% | -20% | 0% | 18%
Oc1ccc(Cl)cc1-c1cc(-c2ccco2)[nH]n1 | 13µM* | u | 3.5µM* | 5.3µM* | 50µM*
COc1cccc(-c2csc(N3CCN(C(=S)Nc4ccccc4OC)CC3)n2)c1 | u | 0% | 7.9µM* | -17% | 8%
CSc1cccc(NC(=S)N2CCCN(Cc3cccc(Cl)c3)C2)c1 | u | -16% | 10µM* | -14% | 6%
O=C(O)/C=C/C(=O)Nc1cccnc1 | u | u | -8% | -2% | 11%
CN(C)Cc1ccccc1-c1cc(NC2CC2)ncn1 | 2% | -3% | 1% | x | -11%
O=C(N/N=C/c1cn[nH]c1-c1ccccc1)c1ccco1 | -22%[10 µM] | u | -25% | 3% | -3%
COc1ccccc1C(=O)N/C(=C/c1cccc([N+](=O)[O-])c1)C(=O)Nc1cccc(C(=O)O)c1 | -14% | -7% | -2% | 30µM* | -8%
SMILES | Gal4-VP16 FLuc | ALDH1A1 block | RORg inh | PLK1 PBD inh | Sfp inh
COc1ccccc1NC(=O)c1ccccc1Nc1ccccc1 | 6% | x | -2% | 0% | -8%
CCOC(=O)c1nn(-c2ccc(F)cc2)c(=O)c2c(N)scc12 | -11% | 15% | 11% | u | 50µM*
CC(=O)O[C@@H](C)C[N+](C)(C)C | -2%[17 µM] | -4%[20.9 µM] | -16%[2.98 µM] | x | 20%
COc1ccccc1-c1cn(CC[C@H]2CC[C@@H](NS(=O)(=O)c3ccccc3C)[C@@H](CO)O2)nn1 | x | x | x | -16% | x
O=c1cc(-c2cccc(-c3ccc(C(F)(F)F)cc3)c2)c2cc3c(cc2o1)OCO3 | -6% | u | -17% | x | -19%
O=c1[nH]c2cc(F)ccc2c2ccc(F)cc12 | x | x | x | 1% | x
O=C1c2ccccc2NC(c2ccc(-c3cccc([N+](=O)[O-])c3)o2)N1O (centres undefined) | u | 14µM* | u | -16% | 3%
Cc1ccc2c(Cl)c(C)c(N3CCCC3)nc2n1 | 11µM* | 9% | 2.8µM* | -6% | -3%
COc1ccc(/C=N/NC(=O)c2cccnc2)cc1CN1CCCc2ccccc21 | -29% | -10% | 10µM* | -15% | -20%
Cc1[nH]c2ccccc2c1C(=O)CN1C(=O)NC(C)(c2ccc(Cl)cc2Cl)C1=O (centres undefined) | -13% | u | 13% | 5% | 7%
Cc1cc2c(sc3c(C)ccc(C)c32)c(C)n1 | -6% | -1% | 18µM* | -12% | -7%
CCCCOc1cccc(C(=O)Nc2ccc(NC(=O)c3cccs3)cc2)c1 | 0.1µM* | x | u | -4% | 23%
Cc1ccc(-n2c(SCC(=O)NCC3CCCO3)nnc2-c2ccoc2C)cc1 (centres undefined) | -1% | 4% | -14% | -19% | 16%
C[C@H](NC(=O)c1nc[nH]c1C(=O)N[C@@H](CCCCNC(=O)OC(C)(C)C)C(=O)OC(C)(C)C)c1ccccc1 | 11µM* | x | 5.6µM* | 5% | 13%
CN(C)S(=O)(=O)c1cccc(NS(=O)(=O)c2ccc(Cl)s2)c1 | -10% | u | 4% | 3% | 9%
COC(=O)[C@@H]1CC[C@H](C)[C@@H](c2ccc(C)cc2)N1C(=O)c1ccc(/C=N\O[C@@H](C)CN2CCCc3nc(C)c(C)cc32)cc1 | 7%[10 µM] | 10%[13.5 µM] | -1%[10 µM] | x | -19%
CCCCNC(=O)CNC(=S)N(Cc1ccccc1F)C1CCCCC1 | -15% | 22µM* | 13µM* | -4% | 15%
S=c1nccc(-c2ccc(Cl)cc2)[nH]1 | 5µM* | -6% | 2.8µM* | 1.5µM* | -11%
N#Cc1ccsc1NC(=O)COC(=O)CCCSc1nc2ccccc2s1 | 5µM* | -13% | u | -13% | 1%
COc1ccc(NS(=O)(=O)c2ccc(NC(=S)NC(=O)c3cccnc3)cc2)nn1 | 3% | 15µM* | 11% | u | -38%
C[C@H](CO)N1C[C@H](C)[C@@H](CN(C)S(=O)(=O)c2cn(C)cn2)Oc2ncc(Br)cc2C1=O | x | x | x | 7% | x
COc1ccc(NC(=O)CCc2nnc3ccc(N4CCC(C)CC4)nn23)cc1 | -3% | x | 11% | 2% | 11%
C=CCc1cccc(/C=N/NC(=O)CNc2cccc3ccccc23)c1O | 1.1µM* | u | 0.56µM* | 3% | 4%
CCCNC(=O)C1(C)CCCN(C(=O)c2ccc(OC(F)F)cc2)C1 (centres undefined) | x | x | x | -6% | x
